Source: PubChem BioAssay (NCATS)
Several values for one entry are separate records, joined by “and”; a condition that tells them apart may be missing. Equal entries are not always repeated. Results filed as inconclusive are left out. Entries that show only a call come without a potency. Activity calls are given as the source filed them. Calls follow the shape of the dose curve; as a rule, active = well fitted cell-killing curve with a large enough effect; inconclusive = small, poorly fitted or top-dose-only effect; inactive = no such curve, though single readings can be large or run the other way.
Potency is read from the fitted curve at half-maximal effect.

Assay: Cell Viability - LYMP2-001 (AID 921); also: nearly all actives have a fitted effect of over 70% in size
Conditions: LYMP2-001 lymphoblastoid cell viability; series mostly up to 92.2 µM
Text: NIH Chemical Genomics Center [NCGC]
NIH Molecular Libraries Screening Centers Network [MLSCN]
National Institutes of Environmental Health Sciences [NIEHS]
National Toxicology Program [NTP]
We have developed a 1536-well cell-based assay for quantitative high throughput screening (qHTS) against a number of cell lines to determine in vitro cytotoxicity of small molecules. This particular assay uses a human lymphoblastoid cell line (LYMP2-001) purchased from Coriell Institute for Medical Research.
NCGC Assay Protocol Summary:
The CellTiter-Glo luminescent cell viability assay (Promega) is a homogeneous method to measure the number of viable cells in culture. The end point readout of this assay is based on quantitation of intracellular ATP, an indicator of metabolic activity, using the luciferase reaction. Luciferase catalyzes the oxidation of beetle Luciferin to oxyluciferin and light in the presence of ATP. The luminescent signal is proportional to amount of ATP present.
Using the CellTiter-Glo luminescent cell viability assay, the amount of cellular ATP was measured in the lymphoblastoid cell line with complete culture medium following compound treatment for 24 hours. The assay was performed in opaque white Kalypsys 1536-well plates. In the screen, tetraoctylammonium bromide was used as positive control. Library compounds were measured for their ability to cause acute toxicity in the cell line, as reflected by a decrease in intracellular ATP levels, in a concentration-dependent manner. […] AC50 values were determined from concentration-response data modeled with the standard Hill equation.
qHTS protocol for CellTiter Glo lymphoblastoid cellular assay
[Step] [Parameter] [Value] [Description]
1. Reagent; 5 uL; 2500 lymphoblastoid cells/well
2. Time; 5 hr; 37 C incubation
4. Controls; 23 nL; Tetraoctylammonium bromide 6.4pM to 92 uM
5. Time; 24 hr; 37 C incubation
6. Reagent; 5 uL; CellTiter Glo reagent
7. Time; 30 min; Room Temperature
8. Detection; Luminescence; Viewlux plate reader
Keywords: cell viability, cytotoxicity, lymphoblastoid cell line, luminescence, NTPHTS, NTPHTS_NCGC, NIEHS, DSSTox, MLSMR, MLSCN, NIH Roadmap, qHTS, NCGC
For `ClC(Cl)(Cl)Cl`, the Potency was “inactive”. In the case of `[Cl-].[Cl-].[Hg+2]`, the Potency is reported as 0.794 µM (active). With `CCCCCl` the Potency was “inactive”. For `C[C@]12CCC(=O)C[C@@H]1CC[C@@H]1[C@@H]2CC[C@]2(C)[C@@H](O)CC[C@@H]12`, the Potency was “inactive”. With `CC(C)(C)c1cc(O)ccc1O` the Potency was 39.8 µM (active). For `O=C/C=C/c1ccccc1`, the Potency was “inactive”. For `CC(C)Nc1ccc(Nc2ccccc2)cc1`, the Potency was 12.6 µM (active). For `O=C1CCO1`, the Potency was “inactive”. In the case of `O=C1C2CC=CCC2C(=O)N1SC(Cl)(Cl)Cl` (stereo not drawn), the Potency is reported as 2 µM (active) and 5.01 µM (active). For `Oc1cc(Cl)c(Cl)cc1Cl`, the Potency was “inactive”. With `COC1=CC(=O)O[C@@H](/C=C/c2ccccc2)C1` the Potency was “inactive”. In the case of `CCCCCCCCOC(=O)c1ccccc1C(=O)OCCCCCCCC`, the Potency is reported as “inactive”. For `CCOC(=O)c1ccccc1C(=O)OCC`, the Potency was “inactive”. In the case of `C[C@H]1CCC[C@H](O)CCCCCc2cc(O)cc(O)c2C(=O)O1`, the Potency is reported as “inactive”. With `O=[N+]([O-])c1ccccc1` the Potency was “inactive”. For `COc1ccc2c(c1OC)C(=O)OC2C1c2cc3c(cc2CCN1C)OCO3` (stereo not drawn), the Potency was “inactive”. For `S=C=S`, the Potency was “inactive”. For `C=CCN=C=S`, the Potency was “inactive”. With `C[C@H]1CC[C@@H]2[C@@H](C)[C@H]3[C@H](C[C@H]4[C@@H]5CC=C6CC(O[C@@H]7O[C@H](CO)[C@H](O)[C@H](O[C@@H]8O[C@H](CO)[C@@H](O)[C@H](O)[C@H]8O)[C@H]7O[C@H]7O[C@@H](C)[C@H](O)[C@@H](O)[C@H]7O)CC[C@]6(C)[C@H]5CC[C@]34C)N2C1` (stereo partly drawn) the Potency was “inactive”. For `CC(C)CCON=O`, the Potency was “inactive”. For `Clc1ccccc1Cl`, the Potency was “inactive”. For `NNC(N)=O`, the Potency was “inactive”. In the case of `O=C(O)C(Cl)(Cl)Cl`, the Potency is reported as “inactive”. With `O=CC=O` the Potency was “inactive”. With `[O]=[Cd]` the Potency was “inactive”. With `[O]=[Cr](=[O])([OH])[O][Cr](=[O])(=[O])[OH]` the Potency was 12.6 µM (active) and 6.31 µM (active). For `ClC=C(Cl)Cl`, the Potency was “inactive”. With `O=Cc1ccco1` the Potency was “inactive”.
